Drawing on PubChem BioAssay (Tox21), this text covers Potency and outcome for seven molecules.

Assay [1] in a line: A CellTox Green Cytotoxicity Assay to monitor cytotoxicity in HEK293 cells - 32 hour (AID 1224881). Further: nearly all actives have a fitted effect of over 40% in size. The method in brief: (§1)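 HEK293 cells, 600/well, were preincubated 5 hours and then exposed to compounds at 37 C for up to 40 hours. A cell-impermeant cyanine dye staining dead-cell DNA was read by fluorescence at 0, 8, 16, 24, 32 and 40 h time points.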
Assay [2] in a line: A CellTox Green Cytotoxicity Assay to monitor cytotoxicity in HepG2 cells - 0 hour (AID 1224882). Further: nearly all actives have a fitted effect of over 35% in size. The procedure, abridged:
(§2)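 HepG2 cells, 600/well, preincubated 5 h with CellTox Green dye, then exposed to Tox21 compounds in DMSO at 37 C for up to 40 h. Dead-cell DNA fluorescence read at the indicated time point.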

Assay [3] can be described thus: A CellTox Green Cytotoxicity Assay to monitor cytotoxicity in HEK293 cells - 8 hour (AID 1224884). Further: nearly all actives have a fitted effect of over 35% in size. The procedure, abridged: as §1
Assay [4] can be described thus: qHTS RealTime-Glo MT Cell Viability Assay in HepG2 cells - 16 hour (AID 1224885). Further: nearly all actives have a fitted effect of over 50% in size. Further: potency means the concentration at half of the fitted maximal effect. The procedure, abridged:
(§3)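 Real-time, nonlytic viability: 600 HepG2 cells/well mixed with NanoLuc enzyme plus prosubstrate; 5 h settle, compound (DMSO) added by pintool; luminescence monitored over 40 h at 37 C.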

A short description of assay [5]: qHTS RealTime-Glo MT Cell Viability Assay in HEK293 cells - 8 hour (AID 1224887). Further: nearly all actives have a fitted effect of over 50% in size. Further: potency means the concentration at half of the fitted maximal effect. The procedure, abridged:
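600 cells/well were plated with the nonlytic NanoLuc/prosubstrate reagent, pre-incubated 5 h, then given 23 nL of compound in DMSO. Incubation at 37 C for 40 h, with luminescence from viable-cell-reduced substrate read repeatedly from 0 h.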
Background: qHTS replaces the single test concentration by a dilution series.

Assay [6] in a line: A CellTox Green Cytotoxicity Assay to monitor cytotoxicity in HEK293 cells - 16 hour (AID 1224888). Further: nearly all actives have a fitted effect of over 35% in size. The method in brief:
as §1

Assay [7] is described as follows: qHTS RealTime-Glo MT Cell Viability Assay in HepG2 cells - 0 hour (AID 1224889). Further: nearly all actives have a fitted effect of over 50% in size. The procedure, abridged: as §3
The nature of assay [8]: A CellTox Green Cytotoxicity Assay to monitor cytotoxicity in HepG2 cells - 8 hour (AID 1224890). Further: nearly all actives have a fitted effect of over 45% in size. Further: potency means the concentration at half of the fitted maximal effect. The procedure, abridged: as §2
Assay [9] is described as follows: qHTS assay to identify small molecule antagonists of the estrogen receptor alpha (ER-alpha) signaling pathway using the BG1 cell line in the presence of 0.1 nM 17-beta-estradiol - cell viability counter screen (AID 1259241). Further: nearly all actives have a fitted effect of over 40% in size. The method in brief:
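VM7Luc4E2, 4,000 cells/well, phenol red-free medium + 10% charcoal-stripped FBS; 24 hr plating; cpd + 0.1 nM E2 final, 22 hr 37C/5% CO2; CellTiter-Fluor 30 min, fluorescence.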

Assay [10] can be described thus: qHTS assay to identify small molecule antagonists of the androgen receptor (AR) signaling pathway using the MDA cell line in the presence of 0.5 nM R1881 - cell viability counter screen (AID 1259242). Further: nearly all actives have a fitted effect of over 45% in size. The procedure, abridged:
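MDA-kb2 cells (MMTV-luciferase, AR/GR responsive) were treated with compounds plus 0.5 nM R1881 (final) for 16 hr at 37C, 0% CO2. Viability was then read in the same wells as live-cell protease fluorescence (CellTiter-Fluor, 30 min).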

Assay [11] in a line: qHTS assay to identify small molecule HDAC inhibitors - cell viability counter screen (AID 1259365). Further: series mostly up to about 92 µM; nearly all actives have a fitted effect of over 50% in size. The method in brief:
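Luminescence from CellTiter-Glo, developed 30min at room temperature, reports viability of wild-type HCT-116 cells treated 2hr with compounds at 37 C and 5% CO2 after overnight plating.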

Assay [12] can be described thus: qHTS assay to identify small molecule agonists of the sonic hedgehog signaling (Shh) pathway - cell viability counter screen (AID 1259366). Further: nearly all actives have a fitted effect of over 50% in size. Further: potency means the concentration at half of the fitted maximal effect. The procedure, abridged:
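Cytotoxicity counter screen run in the same wells as the Shh reporter assay. NIH/3T3 cells carrying a Gli1 response element–driven luciferase were treated with DMSO-dissolved compounds for 24hr, and live-cell protease activity was measured with CellTiter-Fluor.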

Assay [13] in a line: qHTS assay to identify small molecule antagonists of the sonic hedgehog signaling (Shh) pathway - cell viability counter screen (AID 1259367). Further: nearly all actives have a fitted effect of over 55% in size. Further: potency means the concentration at half of the fitted maximal effect. The procedure, abridged: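 Seed 3T3 Gli1-Luc cells at 2,000 per well; incubate 4 hr; add compound in DMSO, then conditioned medium; incubate at 37C with 5% CO2; add CellTiter-Fluor after 23 hr; read fluorescence 1 hr later.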
Assay [14] in a line: qHTS assay to identify small molecule agonists of the sonic hedgehog signaling (Shh) pathway (AID 1259368; calls by dose curve;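 further: NIH/3T3-derived 3T3Gli1-Luc cells carrying a stable Gli1-driven firefly luciferase reporter; series mostly up to about 92 µM; nearly all actives have a fitted effect of over 15% in size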). The procedure, abridged:
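NIH/3T3-derived 3T3Gli1-Luc cells with stably integrated Gli1-driven firefly luciferase, 2,000 cells/well, compounds added after 4 hr. Incubated 24 hr at 37C, 5% CO2; luminescence read after 30 min with luciferase reagent at room temperature.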

Assay [15] is described as follows: qHTS assay to identify small molecule antagonists of the sonic hedgehog signaling (Shh) pathway (AID 1259369; calls by dose curve; further: nearly all actives have a fitted effect of over 45% in size; further: potency means the concentration at half of the fitted maximal effect). The method in brief: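 NIH/3T3-derived Gli1-Luc reporter cells plated 4 h, dosed with compound, then stimulated with conditioned medium for 24 h at 37 C. Firefly luciferase luminescence read after 30 min with detection reagent at room temperature.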
The nature of assay [16]: qHTS RealTime-Glo MT Cell Viability Assay in HEK293 cells - 24 hour (AID 1224886). Further: nearly all actives have a fitted effect of over 50% in size. Further: potency means the concentration at half of the fitted maximal effect. The method in brief: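 Cells + reagent dispensed (600 cells/well, HEK293) → 5 h at 37 C/5% CO2 → 23 nL compound in DMSO pinned → 40 h at 37 C → luminescence read at 0, 8, 16, 24, 32, 40 h.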
In assay [17] the target is Estrogen receptor (Homo sapiens) (UniProt P03372). Description: qHTS assay to identify small molecule antagonists of the estrogen receptor alpha (ER-alpha) signaling pathway using the BG1 cell line in the presence of 0.1 nM 17-beta-estradiol (AID 1259244). Further: nearly all actives have a fitted effect of over 50% in size. Further: potency means the concentration at half of the fitted maximal effect. The method in brief: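 VM7Luc4E2 cells (endogenous full-length ER-alpha, 4×ERE-luciferase), kept 5 days in phenol red-free, charcoal-stripped FBS medium; 4,000 cells/well. Compounds added with 0.1 nM (final) 17beta-estradiol, 22 hr at 37C; luminescence read with ONE-Glo after 30 min.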
Estrogen receptor (Homo sapiens), sequence (P03372 whole entry, looked up): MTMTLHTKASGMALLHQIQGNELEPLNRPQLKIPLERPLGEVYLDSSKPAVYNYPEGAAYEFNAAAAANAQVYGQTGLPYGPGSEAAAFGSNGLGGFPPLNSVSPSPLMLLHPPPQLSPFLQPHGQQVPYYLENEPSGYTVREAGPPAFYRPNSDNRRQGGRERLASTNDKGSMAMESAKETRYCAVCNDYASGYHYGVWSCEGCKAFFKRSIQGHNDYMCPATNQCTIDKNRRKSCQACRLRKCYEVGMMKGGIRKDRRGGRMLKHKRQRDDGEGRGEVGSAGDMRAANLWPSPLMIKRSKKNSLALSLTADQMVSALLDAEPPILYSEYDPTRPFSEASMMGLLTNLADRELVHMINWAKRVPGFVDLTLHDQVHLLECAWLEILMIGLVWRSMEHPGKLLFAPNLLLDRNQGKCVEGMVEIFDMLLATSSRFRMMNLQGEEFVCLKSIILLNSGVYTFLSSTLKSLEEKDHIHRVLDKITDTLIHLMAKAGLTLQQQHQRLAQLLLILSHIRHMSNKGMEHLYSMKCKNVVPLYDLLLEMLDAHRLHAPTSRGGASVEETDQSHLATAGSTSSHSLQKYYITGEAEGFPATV

The nature of assay [18]: qHTS assay to identify small molecule HDAC inhibitors (AID 1259364). Further: top concentration of the series differs between compounds; nearly all actives have a fitted effect of over 45% in size. The method in brief:
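Wild-type HCT-116 cells, plated overnight at 37 C, exposed to compounds 2 hr at 37 C; luminogenic HDAC-Glo substrate then added 30 min at room temperature. Luminescence reports relative endogenous class I/II HDAC activity.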

“And” between values parts separate entries of the source, which are not always exact repeats. Identical values can stand only once. Results filed as inconclusive are left out. More than one record can exist for a structure, and the calls need not agree. The source made the active and inactive calls. Unless noted, the call rests on the fitted dose curve; in most records, active means well fitted curve in the direction sought with a large enough effect in the repeat runs; inconclusive means weak or mixed curves; inactive means no such curve, though single readings can be large; an effect the other way counts as inactive or inconclusive.

As to `CCC(C)(c1ccc(O)cc1)c1ccc(O)cc1`, the Potency result in assay [1], in assay [2], in assay [3], in [4], in [5] and in assay [6] was “inactive” in each case. The Potency result in assay [7], in [8], in [9], in [10], in assay [12] and in [13] was “inactive” throughout. Besides, the Potency entry in assay [14] was “inactive”. Further, the molecule was classed as inactive in [11]. In addition, in assay [15], the Potency is 24.3 µM (active) and 61.1 µM (active).

On to `CCCCN(CCCC)N=O`, for which the Potency entry in assay [1], in assay [2], in [3], in assay [4], in assay [16] and in assay [5] was “inactive” each time. Further, the Potency entry in [6], in assay [7], in [8], in [9], in assay [17] and in assay [18] was “inactive” in each case. For the same molecule, the Potency result in assay [12], in assay [13], in assay [14] and in assay [15] was “inactive” throughout. In addition, the result in assay [11] was inactive.

As to `Oc1c(Cl)c(Cl)c(Cl)c(Cl)c1Cl`, the Potency result in assay [1], in assay [2], in assay [3], in assay [4], in assay [16] and in [5] was “inactive” throughout. Besides, the Potency result in [6], in assay [7], in assay [8], in assay [9], in [10] and in assay [12] was “inactive” throughout. Also, the Potency result in assay [13], in assay [14] and in assay [15] was “inactive” each time. Further, the Potency in assay [17] was 30 µM (active) and 30.6 µM (active). In addition, the call in assay [11] was inactive.

Turning to `CCCCCc1cc(O)cc(O)c1`, the Potency result in [1], in [2], in assay [3], in assay [6], in assay [7] and in [9] was “inactive” throughout. The Potency entry in assay [10], in [18] and in assay [14] was “inactive” throughout. The Potency entry in [4] is “inactive and 43.6 µM (active)”; in assay [16], 38.9 µM (active); in [5], 24.5 µM (active); in assay [8], “inactive and 38.9 µM (active)”; in [12] it was “inactive and 30.6 µM (active)”; in assay [13], 30.6 µM (active). Moreover, in [15], the Potency is 24.4 µM (active) and 19.3 µM (active). For the same molecule, the result in assay [11] was inactive.

Consider `CC(C)(c1cc(Cl)c(O)c(Cl)c1)c1cc(Cl)c(O)c(Cl)c1`, for which the Potency result in [1], in [2], in assay [3], in assay [4], in assay [16] and in assay [5] was “inactive” in each case. In addition, the Potency result in assay [6], in assay [7], in [8], in assay [9], in assay [10] and in assay [18] was “inactive” each time. Also, the Potency entry in assay [12], in assay [13] and in assay [14] was “inactive” throughout. The result in assay [11] was inactive. Further, the Potency in [15] is 30.6 µM (active) and 34.4 µM (active).

Regarding `S=C1NCCN1`, the Potency entry in assay [1], in assay [2], in assay [3], in assay [4], in assay [16] and in assay [5] was “inactive” throughout. The Potency entry in assay [6], in assay [7], in [8], in assay [9], in assay [10] and in [18] was “inactive” each time. For the same molecule, the Potency entry in assay [12], in assay [13], in assay [14] and in assay [15] was “inactive” in each case. Also, in [11], the call was inactive.

`CCc1cccc(CC)c1N(COC)C(=O)CCl`: the Potency entry in assay [1], in [2], in assay [3], in [4], in assay [16] and in [5] was “inactive” in each case. Further, the Potency entry in assay [6], in assay [7], in assay [8], in assay [9] and in assay [14] was “inactive” in each case. In addition, the Potency is 47 µM (active) in assay [17], 27.3 µM (active) in [12], 59.1 µM (active) in assay [13] and 26.4 µM (active) in assay [15]. Moreover, the result in assay [11] was inactive.
